Test systems include HCT-15 colon; HT29 colon; SNB-75 CNS; SNB-19 CNS; U251 CNS; PC-3 prostate; SK-MEL-5 melanoma; UACC-62 melanoma; LOX IMVI melanoma; SK-MEL-28 melanoma; SK-MEL-2 melanoma; EKVX NSCLC; SN12C renal; UO-31 renal; TK-10 renal; ACHN renal; CAKI-1 renal; A498 renal; CCRF-CEM leukemia; MOLT-4 leukemia.
Holding throughout (experiment): NCI-60 one-dose screen, 48 h (100 = growth as untreated, 0 = no growth, -100 = all killed)
Common to all, as to settings: 10 µM unless noted

Compounds without any hit were thinned out: in the full panel of roughly 83,000, 20% have a hit.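 Each cell line was grown in a 96-well plate and treated with one concentration of compound for 48 hours. Values below 10 were considered active.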 A number with no mark means an inactive call. Active and inactive are the calls of the source.

`COc1ccc(-c2cc(C(=O)N3N=C(c4ccc(N)cc4)CC3c3ccc(Cl)cc3)c3cc(OC)ccc3n2)cc1` (stereo not given): the growth in the test with HCT-15 colon is 22.4%; in the test with HT29 colon, 45.1%; with SNB-75 CNS, 87.3%; in the test with SNB-19 CNS it was 92.6%; in the test with U251 CNS it was 74.9%; with PC-3 prostate it was 22.9%. Besides, the growth in the test on SK-MEL-5 melanoma is 88%; with UACC-62 melanoma, 49%; with LOX IMVI melanoma it was 39%; in the test on SK-MEL-28 melanoma, 48%; in the test on SK-MEL-2 melanoma, 88.5%; with EKVX NSCLC, 88.1%. Besides, the growth is 84.5% in the test with SN12C renal; 57% in the test on UO-31 renal; 101% in the test with TK-10 renal; 47% in the test on ACHN renal; 90.5% with CAKI-1 renal; 87.8% in the test on A498 renal. Moreover, the growth in the test with CCRF-CEM leukemia was 23.1%; with MOLT-4 leukemia, 32.5%.

In the case of `COC(=O)[C@]1(C)CCC[C@]2(C)[C@H]3C[C@@H]4[C@H]5[C@@H]6CC/C(=N\OCC/C(N)=N/O)[C@H]5[C@@]3(CC[C@H]21)CC4(C(C)C)O6`, the growth with HCT-15 colon is 36.6%; in the test on HT29 colon it was 74.2%; in the test with SNB-75 CNS it was 66.9%; with SNB-19 CNS, 89.4%; in the test on U251 CNS it was 68.4%; in the test with PC-3 prostate, 47.5%. Besides, the growth with SK-MEL-5 melanoma was 73.2%; in the test with UACC-62 melanoma, 58.5%; in the test on LOX IMVI melanoma, 69%; in the test with SK-MEL-28 melanoma it was 88.9%; with SK-MEL-2 melanoma, 85.8%; in the test with EKVX NSCLC, 62.5%. The growth was 63.4% in the test on SN12C renal; 50.1% with UO-31 renal; 84.9% with TK-10 renal; 68.4% in the test with ACHN renal; 65.1% with CAKI-1 renal; 82.4% in the test on A498 renal. Moreover, the growth with CCRF-CEM leukemia is 18.9%; in the test with MOLT-4 leukemia, 28%.

In the case of `C=C1C(=O)O[C@H]2[C@H]1CC/C(COC(=O)NCc1ccc(Cn3c(=O)sn(-c4ccc(I)cc4)c3=O)cc1)=C\CC[C@@]1(C)O[C@@H]21`, the growth was 57% with HCT-15 colon; 34.1% in the test on HT29 colon; 81.6% with SNB-75 CNS; 107% in the test on SNB-19 CNS; 83.6% in the test with U251 CNS; 77.5% in the test with PC-3 prostate. Besides, the growth is 98.3% with SK-MEL-5 melanoma; 81.2% with UACC-62 melanoma; 69.4% in the test with LOX IMVI melanoma; 93.9% with SK-MEL-28 melanoma; 89.7% in the test on SK-MEL-2 melanoma; 98.4% in the test on EKVX NSCLC. The growth with SN12C renal is 79.1%; with UO-31 renal, 54.4%; in the test with TK-10 renal it was 79.9%; in the test with ACHN renal it was 69.7%; in the test on CAKI-1 renal it was 71.5%; with A498 renal it was 87.7%. For the same compound, the growth is -14.3% (active) in the test with CCRF-CEM leukemia and 5.6% (active) in the test with MOLT-4 leukemia.

Regarding `COc1ccc2c(O)c(/C=C3\N=Nc4ncccc43)oc2c1C[C@@H]1CCNC[C@H]1F`, the growth in the test on HCT-15 colon is -1.3% (active); in the test on HT29 colon, 5.21% (active); in the test with SNB-75 CNS, -57.3% (active); in the test with SNB-19 CNS, 1.93% (active); with U251 CNS it was -84.7% (active); in the test with PC-3 prostate, -29.1% (active). Also, the growth was 5.56% (active) in the test on SK-MEL-5 melanoma; -33.2% (active) in the test with UACC-62 melanoma; -93% (active) with LOX IMVI melanoma; 5.44% (active) in the test on SK-MEL-28 melanoma; -17.9% (active) with SK-MEL-2 melanoma; -5.63% (active) in the test with EKVX NSCLC. For the same compound, the growth is -28.2% (active) in the test on SN12C renal; -14.5% (active) in the test with UO-31 renal; -2.3% (active) in the test on TK-10 renal; -52.7% (active) in the test with ACHN renal; 1.53% (active) with CAKI-1 renal; -32.1% (active) with A498 renal. The growth is -17.4% (active) in the test with CCRF-CEM leukemia and -9.39% (active) with MOLT-4 leukemia.

As to `CCC(C)(C)c1ccc(Nc2ccc(Nc3ccc(C(C)(C)CC)cc3)cc2)cc1`, the growth is 91.2% with HCT-15 colon; 67% in the test on HT29 colon; 93% in the test with SNB-75 CNS; 95.9% in the test on SNB-19 CNS; 90.7% in the test with U251 CNS; 65.8% with PC-3 prostate. Also, the growth in the test on SK-MEL-5 melanoma is 99.2%; in the test on UACC-62 melanoma it was 83.2%; in the test on LOX IMVI melanoma it was 89.9%; in the test on SK-MEL-28 melanoma it was 105%; with SK-MEL-2 melanoma it was 95.9%; in the test on EKVX NSCLC, 98.6%. Further, the growth in the test with SN12C renal is 96.7%; in the test with UO-31 renal, 62.5%; with TK-10 renal, 103%; with ACHN renal, 97%; in the test with CAKI-1 renal, 71%; in the test with A498 renal, 121%. The growth is 87.9% in the test on CCRF-CEM leukemia and 76% with MOLT-4 leukemia.

As for `CC(C)C1C2=C(NCCN1C(=O)c1ccncc1)C(C)(C)N(Cc1ccccc1)C2=O` (stereo not given), the growth in the test on HCT-15 colon is 103%; in the test with HT29 colon it was 92.8%; with SNB-75 CNS, 81.7%; in the test on SNB-19 CNS, 101%; with U251 CNS it was 100%; with PC-3 prostate, 96.1%. Further, the growth in the test with SK-MEL-5 melanoma was 105%; in the test with UACC-62 melanoma, 95.6%; in the test on LOX IMVI melanoma, 95.5%; with SK-MEL-28 melanoma, 114%; in the test with SK-MEL-2 melanoma, 97.4%; in the test with EKVX NSCLC, 99.1%. The growth in the test with SN12C renal is 93.3%; in the test on UO-31 renal, 83.2%; in the test with TK-10 renal, 89.9%; in the test with ACHN renal, 105%; in the test with CAKI-1 renal, 94.4%; with A498 renal it was 113%. The figures for the growth in the test with CCRF-CEM leukemia and in the test with MOLT-4 leukemia were 108% and 84%, respectively.

Consider `O=C1C(Cl)=C(Nc2ccccc2)C(=O)c2ccccc21`, for which the growth was -78.2% (active) in the test with HCT-15 colon; -75.1% (active) in the test on HT29 colon; 97.8% with SNB-75 CNS; 54.2% with SNB-19 CNS; -41.8% (active) with U251 CNS; 39.7% with PC-3 prostate. The growth was -85.3% (active) in the test with SK-MEL-5 melanoma; -49.8% (active) with UACC-62 melanoma; -85.5% (active) in the test with LOX IMVI melanoma; -91.9% (active) in the test with SK-MEL-28 melanoma; -65.9% (active) in the test with SK-MEL-2 melanoma; -91.9% (active) in the test on EKVX NSCLC. The growth with SN12C renal is -73.5% (active); with UO-31 renal it was -42.5% (active); in the test on TK-10 renal, 172%; with ACHN renal, -86.5% (active); with CAKI-1 renal, -83.6% (active); in the test on A498 renal it was 46.9%. For the same compound, the results for the growth in the test with CCRF-CEM leukemia and with MOLT-4 leukemia were -10.5% (active) and -20.1% (active), respectively.

These data come from PubChem BioAssay (NCI).
